In PubChem BioAssay (Tox21):
Records with an inconclusive call do not appear. The source made the active and inactive calls. Calls follow the shape of the dose curve; as a rule, active = well fitted cell-killing curve with a large enough effect in the repeat runs; inconclusive = weak or mixed curves, or effect the other way; inactive = no such curve, though single readings can be large or run the other way.

Test: qHTS assay to identify small molecule agonists of the RXR signaling pathway - cell viability counter screen (AID 1159529); also: nearly all actives have a fitted effect of over 50% in size
Settings: RXR-alpha-bla HEK293T viability, CellTiter-Glo, 16 h; series mostly up to 76.8 µM; activity change, negative = cytotoxicity: at the top concentration
Description: National Center for Advancing Translational Sciences [NCATS]
NIH Chemical Genomics Center [NCGC]
U.S. Environmental Protection Agency [EPA]
National Institutes of Environmental Health Sciences [NIEHS]
National Toxicology Program [NTP]
U.S. Food and Drug Administration [FDA]
The Retinoid X receptor (RXR), a nuclear hormone receptor expressed in liver, spleen, placenta, epidermis, central nervous system. These receptors are able to form homo and heterodimers with other nuclear receptors and due to this heterodimerizing ability, RXR functions as master regulators producing diverse physiological effects. Three subtypes of RXR exist; alpha, beta and gamma. Retinoid X receptor alpha (RXR-alpha) has potential roles in metabolic signaling pathways, skin alopecia, dermal cysts, cardiac development, insulin sensitization etc. Therefore screening environmental chemicals on RXR-alpha signaling can be used for the studies focused on such therapeutic applications. For quantification of RXR-alpha ligands signaling, GeneBLAzer RXR alpha-UAS-bla HEK 293T (Life Technologies, Carlsbad, CA) cells containing a beta-lactamase reporter-gene under control of Retinoid X receptor-alpha response element were used to screen Tox21 10K library. The cytotoxicity of the Tox21 compound library against the RXR-alpha HEK 293T cell line was tested in parallel by measuring cell viability using CellTiter-Glo assay (Promega Corporation, Madison, WI) in the same wells.
Tox21 Assay Protocol Summary:
RXR-alpha HEK 293T cells were dispensed at 2,000 cells/6 uL of assay medium containing 2% charcoal-stripped FBS using a Multidrop Combi (ThermoFisher Scientific, Waltham, MA) dispenser. The assay was performed in black wall/clear-bottom 1536-well plates (Greiner Bio-One North America Inc. Monroe, NC). Tetraoctyl ammonium bromide was used as a positive control in the cytotoxicity screen. After the assay plates were incubated at 37 C and 5% CO2 for 5 hr, 23 nL of compounds dissolved in DMSO, positive control or DMSO only were transferred to the assay plate by a Pintool station (Kalypsys, San Diego, CA). The assay plates were incubated at 37 C and 5% CO2 for 16 hr. One uL of LiveBLAzer B/G FRET substrate (Life Technologies) was added using a Flying Reagent Dispenser (FRD) (Aurora Discovery, San Diego, CA) and the plates were incubated at room temperature for 2 hr. Fluorescence intensity (405 nm excitation, 460/530 nm emission) was measured using an Envision plate reader (PerkinElmer, Shelton, CT). For cytotoxicity, 4 uL/well of CellTiter-Glo reagent was added into the assay plates using an FRD. After 30 min incubation at room temperature, the luminescence intensity was measured using a ViewLux plate reader (PerkinElmer).
% is scaled to controls: 0 for no effect and ±100 for the full control effect; potency is read from the fitted curve at half-maximal effect.

SMILES	activity change, negative = cytotoxicity	Potency
CC(C)(C(=O)c1cccnc1)c1cccnc1	-2.22% [at 35.3 µM] (inactive)	
CC(=O)OCCC(C)CC(C)(C)C (stereo not given)	3.7% (inactive)	
CCCCCCCCCCCSCC(=O)O		19.5 µM (active)
Cc1oc(=O)oc1COC(=O)[C@@H]1N2C(=O)[C@@H](NC(=O)[C@H](N)c3ccccc3)[C@H]2SC1(C)C	5.29% [at 35.3 µM] (inactive)	
CCOc1ncc(F)c(=O)[nH]1	1.32% [at 35.3 µM] (inactive)	
COc1ccc2nc(S(=O)Cc3ncc(C)c(OC)c3C)[nH]c2c1 (stereo not given)		inactive
CN1CCCN(C(c2ccccc2)c2ccc(Cl)cc2)CC1 (stereo not given)		7.56 µM (active)
O=C(C(=O)c1ccco1)c1ccco1	1.19% (inactive)	
CSSc1ccoc1C	-1.05% (inactive)	
Nc1ccc(F)cc1	2.4% (inactive)	
CCC(CO)(CO)[N+](=O)[O-]	-0.288% (inactive)	
CCCCCCCC/C=C/C(=O)O	-8.86% [at 35.3 µM] (inactive)	
Oc1cccc2[nH]ccc12	3.24% [at 35.3 µM] (inactive)	
Oc1ccc2c(c1)Cc1ccccc1-2	2.27% (inactive)	
O=C(O)CCCc1c[nH]c2ccccc12	-4.95% (inactive)	
CC(=O)NCCO	-0.0344% (inactive)	
Cc1ccc2c(c1)CCCN2	-14.2% (inactive)	
Cc1cccc(C)c1NC(=O)c1cc(S(N)(=O)=O)c(Cl)cc1O	0.373% [at 35.3 µM] (inactive)	
Cc1cccc2sc(N)nc12	-11.4% (inactive)	
CCOC(=O)c1c(N)sc2c1CCN(Cc1ccccc1)C2	-1.03% [at 35.3 µM] (inactive)	

SMILES	activity change, negative = cytotoxicity	Potency
COc1ccc(C2C(=O)c3ccccc3C2=O)cc1	8.58% [at 35.3 µM] (inactive)	
CCOCCC(=O)OCC	0.445% (inactive)	
C=C(C)c1ccccc1	11.9% (inactive)	
O=C(c1ccccc1)c1ccc(O)cc1	5.09% (inactive)	
O=C(NS(=O)(=O)/C=C/c1ccccc1)c1ccc(F)cc1Cl	-18% (inactive)	
COc1ccc(C(=O)NCc2ccc(OCCN(C)C)cc2)cc1OC	2.72% [at 35.3 µM] (inactive)	
CC(C)COC(=O)c1ccc(O)cc1	0.67% (inactive)	
Cc1ccc2nc(N)[nH]c(=O)c2c1Sc1ccncc1	-0.839% [at 35.3 µM] (inactive)	
c1ccc(CNc2ncnc3c2ncn3C2CCCCO2)cc1 (stereo not given)	15.1% (inactive)	
c1ccc(CCCc2ccncc2)cc1	-0.267% (inactive)	
COc1cc(OC)c2ccc(=O)oc2c1	8.16% (inactive)	
CCN(CC)C(=O)N1CCN(C)CC1	16.5% [at 35.3 µM] (inactive)	
CCC(CO)(CO)CO	0.254% (inactive)	
CCCCC[C@H](O)/C=C/[C@H]1[C@H](O)CC(=O)[C@@H]1C/C=C\CCCC(=O)O	-0.901% [at 35.3 µM] (inactive)	
COC(C)(C)OC	3.08% (inactive)	
O=C(O)CN1C(=O)c2cccc3cccc(c23)C1=O	5.84% [at 35.3 µM] (inactive)	
CCN(CC)c1cccc(O)c1	16.4% (inactive)	
CC1CCc2nccnc21 (stereo not given)	19% (inactive)	
CN=C(N)NC(=O)Nc1c(C)cccc1C	9.35% [at 35.3 µM] (inactive)	
COc1ccc(N)c([N+](=O)[O-])c1	1.74% (inactive)	
